Source: PubChem BioAssay (The Scripps Research Institute Molecular Screening Center)
HTR5A ag – HTR5A agonists in luminescence cell assay, primary screen, counter-screen for OPRM1-OPRD1 heterodimer agonist project, full-deck HTS; cell-based; activation, % at 9.3 µM; 340,000 tested, 0.61% active; AID 504692, 2011; in the data active = activation mostly above about 9.5%, no sharp cut-off; inactive = mostly below about 7.6%
HTR5A inv ctr – HTR5A inverse agonists in luminescence cell assay, primary screen, counter-screen for OPRM1-OPRD1 heterodimer inverse agonist project, full-deck HTS; HTR5A cell line, inverse agonism; 340,000 tested, 0.083% active; inhibition, % at 9.3 µM; 5-hydroxytryptamine receptor 5A (Homo sapiens), P47898; in the data active = inhibition mostly above about 23%, no sharp cut-off; inactive = mostly below about 18%
MOR-DOR ag – agonists of OPRM1-OPRD1 heterodimerization, primary screen, cell-based, luminescence | Mu-type opioid receptor (Homo sapiens) + Delta-type opioid receptor (Homo sapiens), … | cells | activation, % at 9.3 µM | 340,000 tested, 0.3% active | AID 504326, 2011; in the data active = activation above about 18%
Target sequence (P35372 whole entry, looked up): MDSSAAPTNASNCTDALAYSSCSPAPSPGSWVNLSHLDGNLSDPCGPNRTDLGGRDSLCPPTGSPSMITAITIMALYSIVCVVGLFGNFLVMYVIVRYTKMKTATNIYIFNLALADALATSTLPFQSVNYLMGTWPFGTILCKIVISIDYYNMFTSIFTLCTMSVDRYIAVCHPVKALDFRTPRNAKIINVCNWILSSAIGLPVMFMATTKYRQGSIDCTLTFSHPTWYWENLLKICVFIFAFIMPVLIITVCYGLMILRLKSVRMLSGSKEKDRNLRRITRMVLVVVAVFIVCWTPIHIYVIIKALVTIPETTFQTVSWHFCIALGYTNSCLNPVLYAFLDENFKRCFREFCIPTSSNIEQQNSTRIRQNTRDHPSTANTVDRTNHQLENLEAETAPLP
Target sequence (P41143 whole entry, looked up): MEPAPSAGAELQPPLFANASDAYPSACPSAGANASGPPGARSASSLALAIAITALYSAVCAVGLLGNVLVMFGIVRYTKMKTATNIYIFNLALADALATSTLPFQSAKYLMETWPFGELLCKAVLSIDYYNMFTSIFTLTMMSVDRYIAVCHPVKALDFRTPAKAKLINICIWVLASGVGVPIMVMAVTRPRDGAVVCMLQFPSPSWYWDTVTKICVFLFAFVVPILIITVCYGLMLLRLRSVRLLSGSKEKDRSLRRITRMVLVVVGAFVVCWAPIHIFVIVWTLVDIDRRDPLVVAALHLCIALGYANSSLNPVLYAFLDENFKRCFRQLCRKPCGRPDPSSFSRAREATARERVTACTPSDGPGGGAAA
MOR-DOR inv ag – inverse agonists of MOR-DOR heterodimerization, primary screen, cell-based, luminescence | AID 504357, 2011 | cell-based MOR-DOR heterodimer luminescence, inverse agonism | 340,000 tested, 0.21% active | inhibition, % at 9.3 µM | Mu-type opioid receptor (Homo sapiens) + Delta-type opioid receptor (Homo sapiens), …; in the data active = inhibition above about 22%, passing the limit was not always enough
Hits are given with their value; 0 = inactive. In the library only some 1.1% were active in any assay of this set; here they are far more common.

SMILES	HTR5A ag	HTR5A inv ctr	MOR-DOR ag	MOR-DOR inv ag
O=C1CCN(C(=O)Nc2cccc(Cl)c2)N1	11	0	0	0
CCCCn1c(N)c(N(CC(C)C)C(=O)c2cccc(OCc3ccccc3)c2)c(=O)[nH]c1=O	0	0	0	0
CCOC(=O)c1csc(NC(=O)c2ccc(S(=O)(=O)N(CC)CC)cc2)n1	12	0	0	0
CC(NC(=O)CCc1c[nH]c2ccccc12)c1ccccc1 (stereo not given)	0	0	0	0
CCN(c1cccc(C)c1)S(=O)(=O)c1ccc2c(c1)CCCN2C(C)=O	0	0	0	0
N#CCSc1ccccc1NC(=O)COC(=O)CCNC(=O)c1ccc([N+](=O)[O-])cc1	0	0	0	0
O=C(O)C1CC=CCC1C(=O)NCCc1cccc(Cl)c1 (stereo not given)	13	0	0	0
O=c1c2c(n3cnnc3n1-c1ccccc1)-c1ccccc1CC21CCCC1	13	0	0	0
COc1ccc(-c2cn(-c3ccc(C)c(Cl)c3)c(=S)[nH]2)cc1OC	12	0	0	0
O=C1C(=O)N(CCN2CCOCC2)C(c2ccccn2)/C1=C(/O)c1ccccc1 (stereo not given)	12	0	0	0
CN1C(=O)c2ccccc2N(C)C1c1cccc(O)c1 (stereo not given)	0	0	0	0
CC(=O)N(c1ccccc1)C1CCCC1	0	0	0	0
COc1ccc(C(=O)N/C(=C/c2cccnc2)C(=O)N2CCCCCC2)cc1OC	8.8	0	0	0
CCC(=O)N1N=C(c2cccc(NS(C)(=O)=O)c2)CC1c1cccs1 (stereo not given)	14	0	0	0
COc1ccc2[nH]c3c(c2c1)CCN1C(=O)C(CC(=O)NCC24CC5CC(CC(C5)C2)C4)C[C@H](C(=O)N2CCOCC2)[C@@]31CCC1CCCC1 (stereo not given in full)	4.4	0	0	0
Cc1ccc(N2CCN(CC(O)COC3CCCCC3)CC2)cc1 (stereo not given)	10	0	0	0
O=C(CS(=O)(=O)Cc1ccccc1)NCCc1ccc(F)cc1	0	0	0	0
Cc1cc(=O)oc2cc(OC(C)C)ccc12	0	0	0	0
COc1ccc(-n2c(C)cc(/C=C3/SC(=S)N(C)C3=O)c2C)cc1	0	0	0	0
CCOC(=O)C1CCCN(CCC(=O)Nc2cc(C)cc(C)c2)C1 (stereo not given)	10	0	0	0
Cc1c(/C=N/n2cnnc2)c2ccccc2n1CCOc1ccc(Cl)cc1	0	0	0	0
COc1ccc(O)c(/C=C(\C#N)C(=O)Nc2ccccn2)c1	0	0	0	0
O=C(COc1ccc(Cl)cc1)NCCSCc1cccc(Cl)c1	0	0	0	0
Cc1cc(=O)oc2cc(OC(=O)C3CCN(C(=O)c4ccc(F)cc4)CC3)ccc12	0	0	0	0
CC(=O)Nc1ccc(NC(=O)CCN2C(=O)c3ccccc3C2=O)cc1	0	0	0	0
SMILES	HTR5A ag	HTR5A inv ctr	MOR-DOR ag	MOR-DOR inv ag
COc1ccccc1CNC(=O)CCNS(=O)(=O)c1cc(Br)cnc1N	0	0	0	0
O=C(NC1CCCC(C(F)(F)F)C1)c1ccc([N+](=O)[O-])o1 (stereo not given)	14.3	0	0	0
CCC(=O)N1CCc2cc(S(=O)(=O)N3CCCCCC3)ccc21	12.7	0	0	0
Cc1cc(C)cc(N(CCC#N)C(=O)CSC2=Nc3ccccc3C3CC=NN23)c1 (stereo not given)	11.6	0	0	0
COc1cc(C(=O)Nc2nc(-c3cc(C)ccc3C)c(C)s2)ccc1OCC(=O)Nc1ccc(F)cc1	0	0	0	0
NCCc1c(-c2ccccc2)n(-c2ccccc2)c2ccccc12	14	0	0	0
O=C1N=C(N2CCCCC2)S/C1=C\c1ccccc1F	0	0	0	0
O=C1c2ccccc2-c2onc3ccc(N4CCCC4)c1c23	0	0	19	0
Cc1ccc(S(=O)(=O)N/N=C\c2ccc3c(c2)OCO3)c(C)c1	11	0	0	0
CC(=NNS(=O)(=O)c1ccc([N+](=O)[O-])cc1)c1ccc(C)cc1	11	0	0	0
CC(=O)c1cc(-c2ccccc2)n(CC(=O)N2CCCCC2)c1C	11.8	0	0	0
CCSc1nnc(NC(=O)c2cccc3ccccc23)s1	0	0	0	0
Cc1nn(-c2ccccc2)c(N)c1N=Nc1ccc(Cl)cc1	10.8	0	0	0
O=C(NC(=S)NNC(=O)[C@H]1C[C@@H]1c1ccccc1)c1ccc(F)cc1	0	0	0	0
Cc1cccc(N(C)C(=O)CN(C)S(=O)(=O)c2ccc3c(c2)c(=O)n(C)c(=O)n3C)c1	12	0	0	0
Nc1cc(S(=O)(=O)C(F)(F)F)ccc1C(=O)O	12	0	0	0
N/C(Cc1ccc(Cl)cc1)=N\OC(=O)c1ccccc1	0	0	0	0
c1ccc(-c2nc(C3CCCCC3)c3sccc3n2)cc1	0	0	0	0
O=C(NC(=S)Nc1c(Cl)ccc2nsnc12)c1ccccc1F	10	0	0	0
COc1ccc(NC(=O)N2CCCC(c3nc(-c4ccc(C(C)C)cc4)no3)C2)cc1 (stereo not given)	12	0	0	0
NS(=O)(=O)c1ccc(CNC(=O)c2ccc(C(=O)c3ccccc3)cc2)cc1	0	0	0	0
O=C(CNC(=O)c1ccccc1Br)N/N=C/c1cc(Br)ccc1O	0	0	0	0
Cc1cccc2c1NC(=O)C2=O	0	0	0	41
CCOc1ccc(NC(=O)c2ccc(NC(=S)NC3CC3)cc2)cc1	0	0	0	0
CCCCn1c(N)c(N(CCOC)C(=O)c2cnc(C)cn2)c(=O)[nH]c1=O	0	0	0	0
SMILES	HTR5A ag	HTR5A inv ctr	MOR-DOR ag	MOR-DOR inv ag
COc1ccc(-c2nc(NC(=O)c3ccc(OCC(=O)Nc4ccc(F)cc4)c(OC)c3)sc2C)cc1	15	0	19	0
CCCCn1c(=N)n(CC(O)COc2ccc(C)cc2)c2ccccc21 (stereo not given)	0	0	0	0
O=c1cc2oc3cc(O)c(O)cc3c(-c3ccccc3[N+](=O)[O-])c-2cc1O	0	44	0	50
COC(=O)[C@H](NCc1ccc(OC)c(B(O)O)c1)C(C)C	11	0	0	0
COc1ccc(C2CC(=O)C(C3NCCc4ccccc43)=C(O)C2n2cncn2)cc1 (stereo not given)	11	0	0	0
CC(=O)Nc1ccc(/C=N/NS(=O)(=O)c2cc(C)ccc2C)cc1	0	0	0	0
CC(=O)Nc1ccc(S(=O)(=O)NN=Cc2ccc(Cl)c(Cl)c2)cc1	12	0	0	0
Cc1cccn2c(=O)c3cc(S(=O)(=O)c4ccccc4)c(=N)n(Cc4ccco4)c3nc12	12	0	0	0
COc1ccccc1C(=O)N/N=C/c1c[nH]c2ccccc12	0	0	0	0
CSc1cccc(NC(=O)c2cc(S(=O)(=O)N3CCc4ccccc43)cn2C)c1	0	0	0	0
C1=C[C@H]2CC[C@@H]1N(c1ccccc1)O2	0	0	0	0
CC1CCCCC1NC(=S)Nc1cccc(S(=O)(=O)N(C)C)c1 (stereo not given)	11	0	0	0
CCn1c(=O)c(C(=O)NCc2ccccc2)c(O)c2ccccc21	0	0	0	0
